SMARCA2 act – activators of SMARCA2 function; MG213 cells, MMTV-luciferase reporter, dexamethasone, overnight; AID 652017; activation, % at 9.1 µM; 370,000 tested, 1% active; in the data active = activation above about 7.8%
NR2F2 inh – blocks human COUP-TFII nuclear receptor; P24468; HEK293T NGFI-A luciferase reporter, luminescence; inhibition, % at 8.6 µM; 370,000 tested, 0.7% active; AID 686940;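 active = inhibition above a per-plate cutoff, mean inhibition of test wells between control levels plus 3 SD, cut at about 38% in these data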;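 also: cells cotransfected with COUP-TFII expression vector driving the NGFI-A reporter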
Target sequence (P24468 whole entry, looked up): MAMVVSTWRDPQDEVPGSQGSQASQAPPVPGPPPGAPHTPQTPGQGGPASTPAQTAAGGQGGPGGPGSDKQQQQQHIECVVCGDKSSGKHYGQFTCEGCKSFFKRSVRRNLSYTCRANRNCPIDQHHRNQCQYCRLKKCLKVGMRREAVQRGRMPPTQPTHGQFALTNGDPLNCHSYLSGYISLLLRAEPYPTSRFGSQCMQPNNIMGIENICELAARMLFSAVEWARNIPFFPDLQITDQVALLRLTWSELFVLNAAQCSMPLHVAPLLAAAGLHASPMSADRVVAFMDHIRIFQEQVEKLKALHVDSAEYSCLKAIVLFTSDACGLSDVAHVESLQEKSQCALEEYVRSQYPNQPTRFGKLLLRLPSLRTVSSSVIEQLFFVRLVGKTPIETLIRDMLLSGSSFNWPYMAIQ
GAA850 FXN act – frataxin GAA850 promoter activation; 360,000 tested, 0.56% active; AID 540364; HEK293 lucGAA850 FXN promoter luciferase reporter, 24 h; percent of 10 µM SAHA response; activation, % at 6 µM;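 active = activation above the average of all compounds screened plus 3 SD, cutoff fixed separately per campaign, cut at about 7.5% in these data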
Cardio protect – myocardial damage modulation in H9c2 cells; H9c2 cardiomyocytes, H2O2 injury protection, ATPLite, 2 h; protection from H2O2 cell death, % at 20 µM; 360,000 tested, 0.63% active; AID 588492;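 active = compounds giving at least 50% protection of heart cells from peroxide-induced death in the single-dose screen, raw or plate-pattern-corrected value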
GalR3 antagonist – antagonists of human GalR3 | HEK293 GalR3-CNG cAMP membrane potential fluorescence; galR3 body fused to GalR1 C-terminus | 360,000 tested, 0.44% active | O60755 | inhibition, % at 3 µM;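 active = inhibition above the screen-wide average plus 3 SD, cut at about 13% in these data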;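 also: forskolin and galanin both at EC90 stimulate the cells; cAMP rise reported by CNG channel membrane potential dye signal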
Target sequence (O60755 1-299 limits assumed): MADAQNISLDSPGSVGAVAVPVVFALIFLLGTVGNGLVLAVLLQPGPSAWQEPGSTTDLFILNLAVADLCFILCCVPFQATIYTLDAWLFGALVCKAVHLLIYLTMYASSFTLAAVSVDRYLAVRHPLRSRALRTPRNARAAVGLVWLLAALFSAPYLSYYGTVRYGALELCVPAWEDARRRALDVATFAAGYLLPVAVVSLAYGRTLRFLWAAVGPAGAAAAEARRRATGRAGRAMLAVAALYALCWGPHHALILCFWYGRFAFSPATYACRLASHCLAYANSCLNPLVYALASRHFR
Gli-Sufu block – antagonists of Gli-Sufu signaling. 340,000 tested, 0.74% active. inhibition, % at 5 µM. Sufu-KO-LIGHT fibroblasts, Gli luciferase reporter luminescence;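 active = inhibition above about 55%, limit read from the data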
GAA30 counter – GAA30 FXN promoter activation counter-screen; 1,900 tested, 66% active; HEK293 lucGAA30 FXN promoter luciferase, 24 h; DMSO = 0%, 5 µM ipriflavone = 100%; AID 588350; shares compounds with GAA850 FXN act; activation, % at 6 µM;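 active = mean activation above the mean of solvent-only control wells plus 3 SD, cut at about 22% in these data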;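 also: counterscreen of GAA850 promoter hits where activity marks nonselective or luminescence artifacts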
FXN GAA850 conf – confirmation of GAA850 frataxin (FXN) promoter activators; shares compounds with GAA850 FXN act; HEK293 lucGAA850 FXN promoter luciferase reporter, 24 h; 100% = activation by SAHA; activation, % at 6 µM; 1,900 tested, 86% active; AID 588351;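 active = mean activation above a set limit taken from the primary screen, cut at about 8% in these data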
Large screens that a line does not name were inactive (follow-up assays come after a bar, where shown). Hits are enriched below; roughly 3.4% of the tested compounds scored in any of these assays.

O=S(=O)(NCCO)c1cccc2cccnc12	GAA850 FXN act 14.3 | GAA30 counter inactive | FXN GAA850 conf inactive
COCCn1c(C)cc(C(=O)COC(=O)c2ccc3ncsc3c2)c1C	GAA850 FXN act 7.8 | GAA30 counter 93 | FXN GAA850 conf 32
Cc1ccc(N(C(=O)Cc2cccs2)C(C(=O)NC2CCCCC2)c2ccccn2)cc1C (centres undefined)	GAA850 FXN act 13 | GAA30 counter inactive | FXN GAA850 conf 11
Cc1cc(=O)c2cc(C(=O)c3ccccc3)ccc2[nH]1	none
CC(=O)c1c(C)oc2c1C(=O)c1ccccc1C2=O	none
CN1CCN(S(=O)(=O)c2ccc(-c3ccc(Cl)cc3)cc2)CC1	GAA850 FXN act 13.1 | GAA30 counter 45.6 | FXN GAA850 conf 12.8
CO/N=C\c1cc(C(=O)c2ccc(Cl)cc2Cl)cn1C	none
CCCCN1C(=O)C(O)(c2ccccc2)c2cc(Br)ccc21 (centres undefined)	GAA850 FXN act 8.1 | GAA30 counter inactive | FXN GAA850 conf 14
COc1cc2c(cc1OC)-c1cc(OCc3cccnc3)nc(=O)n1CC2	GAA850 FXN act 8.8 | GAA30 counter inactive | FXN GAA850 conf 13
O=C1NC[C@H](CCCCN2CCN(CCc3ccc(O)cc3)C(=O)C2=O)N(CCC2CCCCC2)C1=O	none (no result: GAA850 FXN act, Cardio protect, Gli-Sufu block)
O=C(N/N=C/C(Br)=C/c1ccccc1)c1cnccn1	GAA850 FXN act 8.9 | GAA30 counter 107 | FXN GAA850 conf 39
Cc1ccc(-c2c(NC(=O)Nc3ccccc3)nc3ncccn23)cc1	none (no result: GAA850 FXN act, Cardio protect, GalR3 antagonist, Gli-Sufu block)
Cc1c(CC(=O)NCCC(=O)O)c(=O)oc2cc3oc4c(c3cc12)CCCC4	none
Nc1ccccc1Nc1cccc(C(F)(F)F)c1	GAA850 FXN act 8.7 | GAA30 counter inactive | FXN GAA850 conf 9.6
CCOc1ccc2c(c1)c(N=Nc1cccc(C(=O)O)c1)c(O)n2C	GAA850 FXN act 8.8 | GAA30 counter 107 | FXN GAA850 conf 38
Cc1ccc(C)c(-n2cc(CNCCCn3cccn3)c(-c3ccccc3)n2)c1	GAA850 FXN act 11 | GAA30 counter inactive | FXN GAA850 conf inactive
CSc1ccc(CN2CCC(C)(Oc3cccc(F)c3)C2)cc1 (centres undefined)	none (no result: Gli-Sufu block)
CCn1c(C)[n+](Cc2ccccc2)c2ccc(C(=O)OC)cc21	none
N/C(=N\OC(=O)c1cc(Cl)ccc1Cl)c1ccncc1	none
Cn1cccc1/C=C1\CCC/C(=C\c2cccn2C)C1=O	GAA850 FXN act 12.3 | GAA30 counter 98.9 | FXN GAA850 conf 38.8
O=C(N/N=C/c1ccc(OC2CSC2)cc1)c1ccccc1	GAA850 FXN act 8.1 | GAA30 counter 84.4 | FXN GAA850 conf 47.2
CCC(=O)Nc1c(C(=O)Nc2ccc3c(c2)OCCO3)oc2ccccc12	GAA850 FXN act 9.8 | GAA30 counter 104.0 | FXN GAA850 conf 32.0
Cc1cccc(NC(=O)CSc2cccc3cccnc23)c1C	none
COC(=O)[C@]12CCCCC=C1N(CCc1ccc(OC)c(OC)c1)C(=O)[C@H](CC(=O)NCc1ccc(C)o1)C2	none (no result: GAA850 FXN act, Cardio protect, Gli-Sufu block)
COc1cccc(OCc2cc(C(=O)NCc3cnc4ccccn34)no2)c1	none
Cc1ccc(/C=N\NC(=O)CN2CCN(S(=O)(=O)c3ccc(Br)cc3)CC2)s1	none (no result: GAA850 FXN act, Cardio protect, GalR3 antagonist, Gli-Sufu block)
Cn1nnnc1NCc1cccc(Cl)c1	none
C=CC[C@H]1c2ccccc2[C@H]2N3N=Cc4ccccc4[C@H]3[C@H](CCc3ccccc3)C(=O)N2N1C(=O)c1ccccc1	none (no result: GAA850 FXN act, Cardio protect, GalR3 antagonist, Gli-Sufu block)
Cc1ccc(NC(=O)c2ccc(C)cc2)cc1	none
NC(=O)c1ccc(NC(=O)CSc2nc3ccccc3c(=O)n2CCCN2CCOCC2)cc1	none (no result: Gli-Sufu block)
CCN(Cc1ccc(N(C)C)cc1)C(C)C(=O)Nc1ccc(S(=O)(=O)N2CCCC2)cc1 (centres undefined)	none
CCOC(=O)c1cnc2c(OC)cccc2c1N1CCN(c2ccccc2OC)CC1	none
Cc1ccc(NC(=O)c2oc3ccccc3c2NC(=O)C2CCCO2)cc1C (centres undefined)	GAA850 FXN act 8.0 | GAA30 counter 106.1 | FXN GAA850 conf 37.6
COC(=O)[C@@]1(C)[C@H]2C(=O)N(Cc3ccccc3)C(=O)[C@H]2[C@H]2CN=C(SCc3ccccc3)N21	GAA850 FXN act 16 | GAA30 counter 33 | FXN GAA850 conf 16
CC1(C)C([N+](=O)[O-])C(c2ccccc2O)NC(c2ccccc2O)C1[N+](=O)[O-] (centres undefined)	none
O=S(=O)(Nc1ccc(N2CCCCC2)cc1)c1cccc2cccnc12	GAA850 FXN act 8.0 | GAA30 counter inactive | FXN GAA850 conf inactive
Cc1cccc(/C=C/C(=O)c2ccc([N+](=O)[O-])o2)c1	GAA850 FXN act 11.3 | GAA30 counter inactive | FXN GAA850 conf inactive
CCOc1ccc(S(=O)(=O)Nc2nc3ccccc3nc2Cl)cc1	none
COc1ccc(-n2c(=S)[nH]c3cc(C(=O)Nc4ccc(OC)c(OC)c4)ccc3c2=O)cc1	GAA850 FXN act 11 | GAA30 counter inactive | FXN GAA850 conf inactive
O=C1c2ccccc2-c2onc3ccc(Oc4ccccc4)c1c23	GAA850 FXN act 31.9 | GAA30 counter 50.8 | FXN GAA850 conf 39.7
O=C(Oc1ccccc1/C=C\C(=O)c1cc2ccccc2o1)c1cccc(F)c1	GAA850 FXN act 8.9 | GAA30 counter 40 | FXN GAA850 conf 20
CCC1SC(CC)C(=O)N(CC(=O)Nc2ccc3c(c2)OCO3)C1=O (centres undefined)	none
O=c1c2ccccc2nc(-c2ccco2)n1Cc1ccccc1	GAA850 FXN act 8.2 | GAA30 counter 107 | FXN GAA850 conf 28
Cc1ccc(-c2noc(C3CCCN(C(=O)c4ccccc4)C3)n2)o1 (centres undefined)	GAA850 FXN act 7.7 | GAA30 counter 107 | FXN GAA850 conf 30
CC[C@]1(C(=O)OC)[C@H]2C(=O)N(Cc3ccccc3)C(=O)[C@H]2[C@H]2CN=C(SCc3ccc(C(=O)OC)cc3)N21	GAA850 FXN act 9.5 | GAA30 counter inactive | FXN GAA850 conf 11
CN(Cc1ccncn1)C(=O)C1CCC(=O)N(Cc2cccc(C(F)(F)F)c2)C1 (centres undefined)	none
Cc1cc(Cl)n2c(nc3cc(F)c(F)cc32)c1C#N	GAA850 FXN act 14.7, Gli-Sufu block 61.9 | GAA30 counter inactive | FXN GAA850 conf 29.0
CN(CC(=O)Nc1ccc(Cl)c(C(F)(F)F)c1)C(=O)CCCNC(=O)c1ccc(Cl)cc1	GAA850 FXN act 14.8 | GAA30 counter 65.4 | FXN GAA850 conf 25.9
N#C/C(=C\c1c[nH]c2ccccc12)C(=O)NC1CCCC1	none (no result: Gli-Sufu block)
COc1ccc(C2=NN(C(=O)COC(=O)c3ccc(S(C)(=O)=O)c([N+](=O)[O-])c3)C(c3ccco3)C2)cc1 (centres undefined)	GAA850 FXN act 12.8 | GAA30 counter inactive | FXN GAA850 conf 18.8
